Screening results as filed in PubChem.
Rows were chosen to be rich in hits. Some 14% of all compounds tested hit in one or more screens of this group.
Pf growth 48h: P. falciparum growth inhibition at 48 hours (one generation); Potency, µM (series often up to 28.7 µM), most hits filed as inhibitors; 310,000 tested, 5.9% active; AID 504832; P. falciparum luciferase growth in erythrocytes, 48 h
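Luminescence readout; reporter = integrated firefly luciferase in P. falciparum. RBC culture at 2% hematocrit, 0.1% parasitemia final, 37 C/5% CO2; decreased signal taken as growth inhibition.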
Sm TGR inh: blocks Schistosoma mansoni thioredoxin glutathione reductase. Q962Y6. purified TGR, DTNB reduction, TNB absorbance 405 nm. Potency, µM (top dose mostly 114 µM), usual class: inhibitors. 360,000 tested, 3% active. AID 485364; note: nearly all actives have a fitted effect of over 60% in size
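TGR 20 nM + NADPH 100 uM (dispensed conc.), cpd preinc 15 min RT; start with NADPH (500 uM addition) then DTNB (15 mM addition). Kinetic TNB absorbance, 405 nm filter. Four-parameter Hill fit across titration.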
HCMV antiviral: blocks human cytomegalovirus replication; HFF cells, HCMV-luciferase reporter, 72 h; active compounds read low; activity change, negative = inhibition, % at 57.5 µM; 410,000 tested, 4.5% active; AID 1259415; in the data active = activity change below about -60%; inconclusive = no clear call, values can overlap the other calls; inactive = above about -39%
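Cell-based, HFFs, 1000 cells/well, 16 h 37C; cpds in DMSO + HCMV-luc, MOI 1 PFU/cell; 72 h 37C; OneGlo luminescence after 5 min RT; norm. to buffer vs Salinomycin 10uM.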
FBPA Giardia inh: Giardia lamblia aldolase inhibition; purified Giardia FBPA; Potency, µM (doses to about 59.6 µM), most hits filed as inhibitors; 290,000 tested, 0.71% active; note: nearly all actives have a fitted effect of over 55% in size
Target sequence (A8B2U2 whole entry, looked up): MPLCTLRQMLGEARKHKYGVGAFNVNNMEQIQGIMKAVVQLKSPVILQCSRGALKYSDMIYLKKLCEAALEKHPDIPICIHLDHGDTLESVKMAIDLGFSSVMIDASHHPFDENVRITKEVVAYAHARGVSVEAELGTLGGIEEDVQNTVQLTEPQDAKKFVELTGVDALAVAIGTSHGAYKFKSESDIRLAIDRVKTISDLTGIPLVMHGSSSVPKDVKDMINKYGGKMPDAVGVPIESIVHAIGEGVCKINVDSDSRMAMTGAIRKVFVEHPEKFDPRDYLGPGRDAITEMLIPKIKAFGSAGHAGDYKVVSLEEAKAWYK
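Giardia FBPA (40 nM reagent) was preincubated 10 min at RT with compound (up to 57.5 uM final), then substrate plus GAPDH/TPI/NAD/arsenate coupling system with diaphorase/resazurin was added; resorufin fluorescence (525/598 nm) was read after 20 min.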
Pf growth 96h: inhibits malaria parasite growth, 96 h | P. falciparum luciferase reporter growth, 96 h | Potency, µM (highest dose often 28.7 µM), usual class: inhibitors | 320,000 tested, 6.9% active | AID 504834
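P. falciparum expressing integrated firefly luciferase, in erythrocytes at 2% hematocrit, 0.05% parasitemia, incubated with compounds 96 h at 37 C, 5% CO2. Growth inhibition read as loss of luminescence; two-generation exposure targets delayed-death apicoplast inhibitors.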
Hits are given with their value; [ ] = remark or other dose. Unless noted, calls come from the whole dose curve; as a rule, active = well fitted curve in the direction sought with a large enough effect; inconclusive = small, poorly fitted or top-dose-only effect, or another doubt; inactive = no such curve, though single readings can be large; an effect the other way counts as inactive or inconclusive.

How did CC(=O)Nc1ccc(NC(=O)c2cc(-c3ccc(F)cc3C)n[nH]2)cc1 do in these assays?
HCMV antiviral: inactive

How did COc1ccccc1-c1cc(C(=O)Nc2c(C)nn(Cc3ccc(Cl)cc3)c2C)no1 do in these assays?
Sm TGR inh: inactive; HCMV antiviral: -74

What do the screens show for `CC(C)CNc1nc(N)c([N+](=O)[O-])c(NCC2CCCO2)n1` (stereo not given)?
Pf growth 48h: inconclusive; Sm TGR inh: inactive; HCMV antiviral: inactive; FBPA Giardia inh: inactive; Pf growth 96h: 12µM

What do the screens show for `O=C(CSc1c2c(nc3ccc(Cl)cc13)CCCC2)NCc1ccccc1Cl`?
Sm TGR inh: inactive; HCMV antiviral: inactive

What do the screens show for `COc1ccc(CCC(=O)O)c(O)c1`?
Pf growth 48h: inactive; Sm TGR inh: inactive; HCMV antiviral: inactive; FBPA Giardia inh: inactive; Pf growth 96h: inactive

Results for CCCN1C(=O)/C(=C/C=C2\N(CC)c3ccccc3C2(C)C)SC1=S ?
Pf growth 48h: inconclusive; Sm TGR inh: inactive; HCMV antiviral: inactive; FBPA Giardia inh: inactive; Pf growth 96h: 4.1µM

How did COc1ccccc1-c1nnc(NC(=O)c2ccc(S(=O)(=O)N(C)Cc3ccccc3)cc2)o1 do in these assays?
Pf growth 48h: inactive; Sm TGR inh: inactive; FBPA Giardia inh: inconclusive; Pf growth 96h: 10µM

What do the screens show for `O=c1cc(CN2CCN(CCO)CC2)c2cc3c(cc2o1)CCC3`?
Pf growth 48h: inactive; Sm TGR inh: inactive; HCMV antiviral: inactive; FBPA Giardia inh: inactive; Pf growth 96h: inactive

How did CCCNC(=O)c1nn2c(C(F)(F)F)cc(-c3ccccc3)nc2c1Br do in these assays?
Pf growth 48h: inconclusive; Sm TGR inh: inactive; HCMV antiviral: inactive; FBPA Giardia inh: inactive; Pf growth 96h: 9.28µM

What do the screens show for `COCCn1c(-c2ccc3ccccc3c2)nc2c1c(=O)[nH]c(=O)n2CC(C)C`?
Pf growth 48h: inconclusive; Sm TGR inh: inactive; HCMV antiviral: inactive; FBPA Giardia inh: inactive; Pf growth 96h: inconclusive

What do the screens show for `CCOc1ccc(/C=C/c2nc(C#N)c(NCc3ccccc3)o2)cc1`?
Sm TGR inh: inactive; HCMV antiviral: -93

Results for CN(C(=O)COC(=O)c1nc(Cl)ccc1Cl)c1ccccc1 ?
Pf growth 48h: inactive; Sm TGR inh: inactive; HCMV antiviral: inactive; Pf growth 96h: inconclusive

How did Cn1cnnc1SCC(=O)c1ccc(OC(F)F)cc1 do in these assays?
Sm TGR inh: inactive; HCMV antiviral: -78.0; FBPA Giardia inh: inactive; Pf growth 96h: inactive

Results for CCOc1cc(-c2nc(C)c(C(C)=O)n2O)ccc1OCC(=O)Nc1cccc(C)c1 ?
Pf growth 48h: inactive; Sm TGR inh: inactive; HCMV antiviral: inactive; FBPA Giardia inh: inactive; Pf growth 96h: inactive

How did CCOC(=O)c1c(C)[nH]c(C)c1S(=O)(=O)NCCN1CCN(c2cc(Cl)ccc2C)CC1 do in these assays?
Pf growth 48h: inconclusive; Sm TGR inh: inactive; HCMV antiviral: -72.4; FBPA Giardia inh: inactive; Pf growth 96h: inconclusive

How did O=C(Nc1ccccc1)C1CCN(S(=O)(=O)c2ccc3[nH]c4c(c3c2)CCCCC4)CC1 do in these assays?
Sm TGR inh: inactive; HCMV antiviral: inactive

Results for CC(=O)n1cc([C@H]2C=C(C(=O)Nc3ccccc3)O[C@@H](OCCCCO)C2)c2ccccc21 ?
Pf growth 48h: 9.28µM; Sm TGR inh: inactive; HCMV antiviral: inactive; FBPA Giardia inh: inactive; Pf growth 96h: inconclusive

How did O=C(NCc1ccc(F)cc1)c1cc2sccc2n1Cc1ccc(F)cc1 do in these assays?
Pf growth 48h: inconclusive; Sm TGR inh: inactive; HCMV antiviral: inactive; FBPA Giardia inh: inactive; Pf growth 96h: 10µM

What do the screens show for `Cc1nnc2sc(-c3ccc(N(C)C)cc3)nn2c1=O`?
Pf growth 48h: inactive; Sm TGR inh: inactive; HCMV antiviral: inactive; FBPA Giardia inh: inactive; Pf growth 96h: 10.4µM

What do the screens show for `COC(=O)c1cc(C(=O)N2CCN(c3cccc(Cl)c3)CC2)cc([N+](=O)[O-])c1`?
Pf growth 48h: inactive; Sm TGR inh: inactive; HCMV antiviral: -68; FBPA Giardia inh: inactive; Pf growth 96h: inactive

What do the screens show for `C/C(=N\OCc1cccc(C(=O)O)c1)c1ccc(Cl)cc1`?
Pf growth 48h: 1.04µM; Sm TGR inh: inactive; HCMV antiviral: inactive; FBPA Giardia inh: inactive; Pf growth 96h: inactive

Results for CCN(CC)CCCN(Cc1cc2cc3c(cc2[nH]c1=O)OCCO3)C(=O)Nc1ccccc1 ?
Pf growth 48h: 10.4µM; Sm TGR inh: inactive; HCMV antiviral: inactive; FBPA Giardia inh: inactive

How did CCOC(=O)Cc1csc(NC(=O)CSc2nnc3ccccn23)n1 do in these assays?
Pf growth 48h: inactive; Sm TGR inh: inactive; HCMV antiviral: inactive; FBPA Giardia inh: inactive; Pf growth 96h: inconclusive

How did O=C(N1CCCC1)N1CCN(c2ncnc3c(-c4ccc(Cl)cc4)nsc23)CC1 do in these assays?
Pf growth 48h: inactive; Sm TGR inh: inactive; FBPA Giardia inh: inactive; Pf growth 96h: 1.85µM

How did COC(=O)c1ccc(C(=S)NCC2(N(C)C)CCCCC2)cc1 do in these assays?
Pf growth 48h: inconclusive; Sm TGR inh: inactive; HCMV antiviral: inactive; FBPA Giardia inh: inactive; Pf growth 96h: inconclusive

Results for CN1C2CCC1C(C(=O)Oc1ccccc1)C(c1ccc(Cl)cc1)C2 (stereo not given) ?
HCMV antiviral: -77

What do the screens show for `Cc1ccc(NC(=O)c2cnc(N3CCN(c4ccccn4)CC3)c3ccccc23)c(Br)c1`?
Pf growth 48h: inconclusive; Sm TGR inh: inactive; HCMV antiviral: -70; FBPA Giardia inh: inactive; Pf growth 96h: inconclusive

Results for COc1ccc(NC(=O)CSCC(=O)Nc2ccc(S(=O)(=O)N3CCOCC3)cc2)cc1 ?
Pf growth 48h: inconclusive; Sm TGR inh: inactive; HCMV antiviral: inactive; Pf growth 96h: inactive

Results for COc1ccc(C(=O)Nc2ccc(N3CCN(C(=O)c4cccs4)CC3)cc2)cc1Br ?
Pf growth 48h: inconclusive; Sm TGR inh: inactive; HCMV antiviral: inactive; Pf growth 96h: 9.3µM

Results for CC(=O)c1c(C)n(-c2cccc(Cl)c2)c2ccc(OC(=O)c3ccccc3)cc12 ?
Sm TGR inh: inactive; HCMV antiviral: inactive

How did O=C(CNC(=O)c1ccc(Br)o1)NNC(=O)c1ccc(Br)cc1 do in these assays?
Pf growth 48h: inactive; Sm TGR inh: inactive; HCMV antiviral: inactive; Pf growth 96h: inactive

How did Cn1c(=O)c2cccnc2c(=O)n1C do in these assays?
HCMV antiviral: inactive

What do the screens show for `Cc1ccccc1Cn1ccc(=NCc2ccccc2)cc1`?
Pf growth 48h: 0.738µM; Sm TGR inh: inactive; HCMV antiviral: -98.1; FBPA Giardia inh: inactive; Pf growth 96h: 0.329µM

Results for Cc1ccc(CNC(=O)CCCn2nc(C)c3c(C)n(-c4ccccc4)nc3c2=O)cc1 ?
Pf growth 48h: inactive; Sm TGR inh: inactive; HCMV antiviral: inconclusive; Pf growth 96h: inactive

Results for CC(C)(C)OC(=O)N1CCC(c2c(C(=O)N3CCN(C(=O)c4ccco4)CC3)cnn2-c2cccc(F)c2)CC1 ?
Sm TGR inh: inactive; HCMV antiviral: inconclusive

How did CCOC(=O)c1ccc(C(=O)NNC(=O)C2CC=CCC2)cc1 (stereo not given) do in these assays?
HCMV antiviral: inactive
